The values that follow come from PubChem BioAssay AID2069 (Sanford-Burnham Center for Chemical Genomics, 2009).

Hit rate of the full screen: of about 1,200 compounds, about 210 (18%) were called active. Cut-off read from the data, not from the text of the source: active = inhibition above about 30%; inactive = the rest. Not all results are given here.

This assay is described as follows: fluorescence readout artefact check – biochemical, HTRF, uHTS, artefact control for SUMOylation inhibitor project, confirmation (AID 2069). The conditions noted are these: HTRF interference counterscreen, at 35 µM, hits give high values. Background: TR-FRET usually uses a lanthanide donor and a delayed reading to cut background.
Broadly, the inhibition is the relative decrease from the control value, in per cent. For `COc1ccccc1NC(=O)Cn1c(O)c(N=NC(=O)c2ccccc2O)c2ccccc21`, the inhibition was 2.2% (inactive). Under `Nc1ccc2nn(-c3ccccc3)nc2c1` stands 66% (active); under `O=C(N/N=C/c1ccc(O)c2ncccc12)c1cccc(Br)c1`, -4.25% (inactive). Take `N#CC1=C(N)Oc2n[nH]c(-c3cccs3)c2C1c1ccoc1` (stereo not given): the inhibition was -10.8% (inactive). With `C/C(=N\NC(=O)c1cc(O)ccc1O)c1cccc(NC(=O)c2ccc(Cl)cc2)c1`, the inhibition is -7.9% (inactive). In the case of `CCOc1cc(/C=C2/C(=O)N(c3ccccc3)N=C2C)ccc1OC(=O)c1ccco1`, the inhibition was -12.2% (inactive). As for `Cc1ccc(C(=O)O)cc1-c1ccc(/C=C2\SC(=O)N(CC(=O)Nc3ccc4c(c3)OCO4)C2=O)o1`, the inhibition is 23.6% (inactive).

On to `CC(C)Cn1c(N)c(C(=O)NCc2cccs2)c2nc3ccccc3nc21`, for which the inhibition was 25.2% (inactive). With `C=CCn1c(NC(=O)c2ccccc2Cl)c(C#N)c2nc3ccccc3nc21`, the inhibition is 28.9% (inactive).

Take `COc1ccc(CCN2Cc3c(cccc3[N+](=O)[O-])C2=O)cc1OC`: the inhibition is -1.3% (inactive). As for `Cn1c2ccccc2c(=O)n2c(=O)c3ccccc3cc12`, the inhibition is 8.7% (inactive).

Regarding `C=CCn1c(N)c(C(=O)OC(C)(C)C)c2nc3ccccc3nc21`, the inhibition is 32.7% (active). For `CCOC(=O)c1c(C)oc2c1c(C=NCCO)c(O)c1ccccc12`, the inhibition is 5.4% (inactive). Regarding `O=C(N/N=C/c1ccc(-c2ccc(S(=O)(=O)Nc3ncccn3)cc2)o1)c1cc2ccccc2cc1O`, the inhibition was 28.5% (inactive).

For `CC(O)C(=O)N/N=C/c1cccc(Cl)c1Cl` (stereo not given), the inhibition was -5.5% (inactive). For the compound `Cc1oc2c(c(C)cc3oc(=O)c(CC(=O)NCC(=O)NCC(=O)O)c(C)c32)c1C`, the inhibition was 52.3% (active). In the case of `O=C(NCc1ccco1)Nc1ccc2snnc2c1`, the inhibition is 38.8% (active). Under `Brc1ccc(C2Nc3cccc4cccc(c34)N2)o1` stands -8.65% (inactive); under `CCOc1ccc(C2Nc3cccc4cccc(c34)N2)cc1OC`, -29.6% (inactive). As to `Oc1ccc(N=Cc2c(O)ccc3ccccc23)cc1`, the inhibition was 10.2% (inactive). For `Cc1c(CC(=O)O)c(=O)oc2c(C)c(OCc3ccccc3Br)ccc12`, the inhibition is -1.95% (inactive). The result for `CC(C)c1ccc(S(=O)(=O)/N=C2/C=CC(=O)c3ccccc32)cc1` reads 11.3% (inactive); that for `Cc1ccc(-n2nc3ccc(N)cc3n2)c(C)c1`, 59.3% (active). The result for `C=CCn1c(N)c(C(=O)Nc2cccc(C)c2)c2nc3ccccc3nc21` reads 6.4% (inactive); that for `COCCNC(=O)CCC1CCN(Cc2ccc(-c3ccccc3)cc2)CC1`, 65.5% (active). `COc1ccccc1-n1cnc2c(c1=O)c1nc3ccccc3nc1n2-c1ccc(C)c(C)c1`: the inhibition is 2% (inactive). For the compound `CCOC(=O)COc1nc(-c2ccco2)cc(-c2ccco2)c1C#N`, the inhibition is 22.2% (inactive). Regarding `CCOC(=O)c1c(NC(=O)c2ccco2)n(C2CCCCC2)c2nc3ccccc3nc12`, the inhibition was 21.2% (inactive). Turning to `CC(C)Cn1c(N)c(C(=O)NCC2CCCO2)c2nc3ccccc3nc21` (stereo not given), the inhibition is 34% (active).

Consider `CN(C)S(=O)(=O)c1cccc(-c2nn(-c3ccccc3)cc2/C=C2\SC(=S)NC2=O)c1`, for which the inhibition was -4% (inactive).

On to `COc1cc(NC(=O)c2cnc(N)s2)cc(C(=O)Nc2cccc(C(F)(F)F)c2)c1`, for which the inhibition is 8.1% (inactive). The result for `Cc1nn2cc(-c3ccccc3)nc2[nH]c1=O` reads 62.4% (active).

On to `Cc1cccc(NC2=C(NCCO)C(=O)c3ccccc3C2=O)c1`, for which the inhibition is -25.1% (inactive).

Take `O=C1C=C(NCc2ccccc2)c2ccccc2C1=O`: the inhibition was -1.95% (inactive). For the compound `Cc1ccc(C(=O)Nc2sc3c(c2C(=O)NCc2ccco2)CCCC3)cc1`, the inhibition was 29.9% (inactive). On to `CC(C)(C)c1cc(=O)n(-c2ccccc2)[nH]1`, for which the inhibition was -0.65% (inactive). For `Cc1ccccc1N=Cc1cc2c(cc1[N+](=O)[O-])OCO2`, the inhibition is -2.65% (inactive). Regarding `CCc1nc2sc(C(C)=O)c(N)c2c2c1CCCC2`, the inhibition is 9.65% (inactive). For `CC(=O)N1C(=S)NC(=O)/C1=C1/C(=O)N(CC(=O)Nc2cccc(C)c2)c2ccccc21`, the inhibition is 4.65% (inactive). In the case of `S=c1[nH]nc(-c2ccncc2)n1/N=C/c1cn(-c2ccccc2)nc1-c1ccc(Cl)cc1`, the inhibition is -1.35% (inactive). Consider `O=C(N/N=C/c1ccc(O)cc1O)C(=O)N/N=C/c1ccc(O)cc1O`, for which the inhibition was 63.6% (active).

Regarding `COc1cccc(C(c2c(C)[nH]n(-c3ccccc3)c2=O)c2c(C)[nH]n(-c3ccccc3)c2=O)c1OC`, the inhibition was -27.4% (inactive). Regarding `Fc1ccc(NC(=S)Nc2cccc3ccccc23)cc1F`, the inhibition is -11.7% (inactive). In the case of `COc1ccc(OC)c(-n2c(-c3cc(-c4ccco4)[nH]n3)n[nH]c2=S)c1`, the inhibition was 7.95% (inactive). On to `CC1=NN(c2ccccc2)C(=O)C1`, for which the inhibition was 7.95% (inactive). As for `Cc1c(NC(=S)N/N=C/c2cc([N+](=O)[O-])ccc2O)c(=O)n(-c2ccccc2)n1C`, the inhibition is 11.2% (inactive). On to `CCCCn1c(NC(C)=O)c(C#N)c2nc3ccccc3nc21`, for which the inhibition is 33% (active). In the case of `NN1C(=O)/C(=C\c2ccco2)SC1=S`, the inhibition is 4.75% (inactive).

Consider `COc1ccc(-c2nc3ccc([N+](=O)[O-])cc3[nH]2)cc1`, for which the inhibition is 23.2% (inactive). Consider `N=c1c(S(=O)(=O)c2ccc(Br)cc2)cc2c(=O)n3ccccc3nc2n1Cc1ccco1`, for which the inhibition was -13.2% (inactive). Turning to `Oc1ccc(NC(=S)Nc2ccc(O)cc2)cc1`, the inhibition is 19.6% (inactive). On to `[O-]/C(=C(\C(=S)Nc1cccc2ccccc12)[n+]1cccc(CO)c1)c1ccc(Cl)s1`, for which the inhibition is -14.8% (inactive).

`CCN(C(=S)Nc1cc(S(=O)(=O)N2CCOCC2)ccc1Cl)c1cccc2ccccc12`: the inhibition is -26.1% (inactive).

On to `CCc1cccc(NC(=S)Nc2cccc3ccccc23)c1`, for which the inhibition was 2.95% (inactive). Consider `CCN1C(=O)c2cccc3c(N)ccc1c23`, for which the inhibition is -24.4% (inactive). Regarding `CC(=O)NC1C(=O)N(CCN2CCOCC2)c2ccc(Cl)cc21` (stereo not given), the inhibition was 25.8% (inactive).

`COc1ccc(/C=C/c2cc(C(=O)O)c3ccccc3n2)cc1`: the inhibition was 68.2% (active).

On to `NC1=NC(=O)/C(=C\c2ccco2)S1`, for which the inhibition is 16.6% (inactive). Consider `Oc1ccc(C2Nc3cccc4cccc(c34)N2)c(O)c1`, for which the inhibition was -3.25% (inactive). On to `Cn1c(C(=O)NCC2CCCO2)cc2c(=O)n3ccccc3nc21` (stereo not given), for which the inhibition was 51% (active).
